Screening results deposited in PubChem by National Center for Advancing Translational Sciences (NCATS).
hNpr1 antagonist: antagonists of human natriuretic peptide receptor Npr1. Potency, µM (highest dose often 46.3 µM), for inactives: top-dose activity change, negative = inhibition, usual class: inhibitors. P16066. HEK293 hNpr1 GloSensor cGMP, ANP-stimulated luminescence. 76,000 compounds, 1.6% hits; calls by dose curve; note: nearly all actives have a fitted effect of over 60% in size
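HEK293 cells stably expressing human Npr1 and cGMP GloSensor pGS-40F, loaded 2 h with 2% GloSensor reagent, given compound 30 min at room temperature. Luminescence read before and 20 min after 0.1 nM hNppA.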
NIH3T3 tox: kills NIH 3T3 cells; NIH 3T3 viability, CellTiter-Glo ATP luminescence, 48-72 h; Potency, µM (series often up to 96.7 µM), inactives show top-dose activity change, negative = cytotoxicity, usual class: inhibitors; 94,000 compounds, 4.3% hits; AID 1345082; note: nearly all actives have a fitted effect of over 55% in size
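Cells were seeded at 400 per well, treated with pin-transferred compound, and kept 48 or 72 hr at 37 °C before CellTiter-Glo addition and luminescence imaging of cellular ATP.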
FLuc inh: inhibitors of firefly (Photinus pyralis) luciferase. AID 1347043. P08659. 76,000 compounds, 2.5% hits. Potency, µM (top dose mostly 115 µM), usual class: inhibitors. purified P. pyralis luciferase, luminescence, biochemical; note: nearly all actives have a fitted effect of over 65% in size
Target sequence (P08659 whole entry, looked up): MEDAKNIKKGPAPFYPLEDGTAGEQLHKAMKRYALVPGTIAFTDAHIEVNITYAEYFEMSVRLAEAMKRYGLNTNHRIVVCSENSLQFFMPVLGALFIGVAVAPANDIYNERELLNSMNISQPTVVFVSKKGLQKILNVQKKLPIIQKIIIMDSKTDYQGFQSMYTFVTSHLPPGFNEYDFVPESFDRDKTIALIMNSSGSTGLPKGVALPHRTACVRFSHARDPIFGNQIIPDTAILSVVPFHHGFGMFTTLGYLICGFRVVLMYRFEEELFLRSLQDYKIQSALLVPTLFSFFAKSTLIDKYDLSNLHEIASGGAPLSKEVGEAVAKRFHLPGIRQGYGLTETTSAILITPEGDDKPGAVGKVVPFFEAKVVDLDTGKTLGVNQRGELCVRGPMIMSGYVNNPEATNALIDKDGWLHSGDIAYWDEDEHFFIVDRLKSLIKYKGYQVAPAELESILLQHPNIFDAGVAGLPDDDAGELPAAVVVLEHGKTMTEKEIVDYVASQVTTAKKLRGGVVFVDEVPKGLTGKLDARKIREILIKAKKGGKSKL
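Inhibitors were tested against purified firefly luciferase in a biochemical, low-substrate format (both substrates at 10uM) and luminescence measured with a CCD imager.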
HEK cytotox: cytotoxic compounds in HEK 293 cells. Potency, µM (series often up to 115 µM), for inactives: at the highest dose activity change, negative = cytotoxicity, hits mostly inhibitors. 94,000 compounds, 6.6% hits. AID 1345083. HEK 293 viability, ATP luminescence (CellTiter-Glo), 48-72 h; note: nearly all actives have a fitted effect of over 60% in size
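Read-out: CellTiter-Glo ATP luminescence. Cells: HEK 293, 250 cells/well. Exposure: 48 or 72 hr, 37 degree Celsius.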
GPT2 inhibitor: blocks human glutamate pyruvate transaminase 2 | Q8TD30 | Recombinant GPT2, coupled pyruvate oxidase/HRP Amplex Red fluorescence | Potency, µM (highest dose often 57.7 µM), without a hit: at the highest dose activity change, negative = inhibition, actives largely listed as inhibitors | 100,000 compounds, 0.25% hits | AID 1671188; note: nearly all actives have a fitted effect of over 60% in size
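Fluorescence read-out: pyruvate from GPT2 turnover coupled to pyruvate oxidase, HRP and Amplex Red (0.2mM ThPP, 0.2U/mL PO and HRP, 50uM Amplex final). Substrates 250uM a-KG, 2mM L-alanine; enzyme 10ng/uL; 30 min RT.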
* = called active by the depositor; i = inactive; ? = inconclusive; / = not tested or not shown; [ ] = dose if it differs, or a comment. Hits are enriched below; roughly 10% of the tested compounds scored in any of these assays. Unless noted, calls come from the whole dose curve; as a rule, active = well fitted curve in the direction sought with a large enough effect; inconclusive = small, poorly fitted or top-dose-only effect, or another doubt; inactive = no such curve, though single readings can be large; an effect the other way counts as inactive or inconclusive. % is set by controls: 0 for no effect and ±100 for the full control effect; potency is the fitted concentration of half-maximal effect.

SMILES	hNpr1 antagonist	NIH3T3 tox	FLuc inh	HEK cytotox	GPT2 inhibitor
Cn1ncc2c(C(=O)NCc3cccnc3)cc(-c3cccc(C(F)(F)F)c3)nc21	/	?	/	50.1µM*	i
COc1ccc(-c2ccc(C(=O)N3CCC(NC(=O)c4ccc(F)cc4)C3)cc2)nn1 (stereo not given)	/	i	/	-2.6%	/
COc1ccc(S(=O)(=O)N2CCOC[C@H](Oc3ccccc3)C2)cc1	-9.0%[70.6 µM]	?	i	63.1µM*	0.3%[88.5 µM]
COc1ccc(S(=O)(=O)N[C@H]2C[C@@H](c3nc(-c4cnccn4)no3)N(C)C2)cc1	6.7%[70.6 µM]	-7.8%[138 µM]	i	-1.4%[172 µM]	0.8%[88.5 µM]
Cc1ccc(-c2noc([C@@H]3CCCN3C(=O)c3ccc(C(C)C)cc3)n2)cc1	3.7%	?	?	?	i
O=C1NCN(Cc2ccc(Cl)cc2)C12CCN(Cc1ccc(F)cc1)CC2	-21.8%	14.1µM*	i	28.2µM*	-29.6%
COc1ccc(-c2noc(Nc3ccc4c(c3)OCO4)n2)cc1	-22.2%	-22.2%	?	?	i
Cc1noc(C)c1-c1cnc2[nH]cc(CC(N)=O)c2c1	-3.9%[70.6 µM]	10µM*	i	?	-26.9%[88.5 µM]
COCCN1C(=O)[C@@H]2C[C@@H](CN2Cc2ccccc2)Oc2ccccc21	-1.3%[70.6 µM]	-22.7%[138 µM]	i	?	-14.0%[88.5 µM]
Cc1cccc(C)c1CN1CC2(COCC1=O)CN(c1ccc(C(F)(F)F)cn1)C2	-16.9%[70.6 µM]	89.1µM*	i	?	-3.1%[88.5 µM]
Cc1ccccc1S(=O)(=O)N1C[C@@H]2CCCN3CCC[C@@H]([C@H]23)[C@H]1CCCC(=O)NCC1CC1	-16.3%	-9.8%	i	?	2.1%
CC1=C[C@@H](CNC(=O)c2ccncc2)[C@H](C(C)C)C[C@H]1CC(=O)N1CCCC1	4.6%[70.6 µM]	-20.9%[138 µM]	?	-19.2%[172 µM]	-6.4%[88.5 µM]
Nc1nc(-c2cccc(CN3CCOCC3)c2)cc(N2CCCC2)n1	-4.4%	?	i	-9.7%	1.0%
CN(C)C(=O)c1ccc(-c2ncc3c(n2)OCCN(Cc2ccc(F)cc2F)C3=O)cc1	-7.7%[70.6 µM]	-29.2%[138 µM]	44.7µM*	?	?
COc1cccc(NC(=O)N2CCC(Oc3ncccc3C(=O)N3CCOCC3)C2)c1 (stereo not given)	7.2%	i	i	7.8%	-0.1%
CC(C)(Oc1nn(Cc2cccc(Cl)c2)c2ccccc12)C(=O)N1CCOCC1	?	?	i	89.1µM*	-12.4%[88.5 µM]
CCN1c2cc(C(=O)Nc3ccc(N(C)C)cc3)ccc2C(=O)N2CCCCCC21 (stereo not given)	-7.8%	?	17.8µM*	39.8µM*	?
COc1cccn(CC(=O)N(Cc2ccc(SC)cc2)C2CC2)c1=O	-6.4%	-4.7%	i	-23.7%	i
O=C(NCC(F)F)C1CCCN(Cc2cccc(-c3cccs3)c2)C1 (stereo not given)	/	?	/	89.1µM*	-1.1%
CC1=C[C@@H](CNc2ccccn2)[C@H](C(C)C)C[C@H]1Cc1nnc(-c2ccc(C)cc2)o1	?	39.8µM*	i	35.5µM*	-18.3%[88.5 µM]
CO[C@H]1[C@H](NC(=O)Cc2c[nH]c3ccccc23)c2ccccc2C12CCNCC2	5.4%	-6.4%	i	-8.9%	3.5%
C[S+](=O)([O-])NCCNC(=O)c1cccc(-c2ccc(C(F)(F)F)cc2)c1	/	?	/	?	i
O=C(NC1CCCC1)N1CCN(CCCn2nc3n(c2=O)CCCC3)CC1	/	-26.5%	/	-16.5%	/
CCc1ccc(N2CC(c3noc(-c4ccccc4)n3)CC2=O)cc1 (stereo not given)	1.2%	?	i	79.4µM*	0.6%
Cc1ccsc1C(=O)N1CCCn2cc(-c3cccc(C#N)c3)nc21	-14.7%	-14.1%	31.6µM*	?	-7.9%
SMILES	hNpr1 antagonist	NIH3T3 tox	FLuc inh	HEK cytotox	GPT2 inhibitor
CCCS(=O)(=O)NC[C@@H]1C=C(C)[C@H](Cc2nnc(-c3ccccc3F)o2)C[C@H]1C(C)C	-13.6%	25.1µM*	i	22.4µM*	-13.1%
COc1ccc(-c2noc([C@@H]3C[C@H](NS(=O)(=O)c4ccc(F)cc4)CN3C)n2)cc1	-22.9%[70.6 µM]	?	17.8µM*	?	0.2%[88.5 µM]
COc1ccc(-n2cc(CN3CCN(C)C(C)C3)c(-c3cccc(F)c3)n2)cc1 (stereo not given)	-4.4%	31.6µM*	?	35.5µM*	1.0%
O=C([C@@H]1C[C@H](Oc2cccnc2)CN1C(=O)C1CCCCC1)N1CCCC1	/	i	/	i	-2.7%
Cc1ccc(NC(=O)c2ccc3c(c2)N(C)C2CCCCCN2C3=O)cc1F (stereo not given)	0.0%	?	i	31.6µM*	-2.1%
O=C(c1ccccc1OC1CCN(Cc2ccc(-n3cccn3)cc2)CC1)N1CCCCC1	0.5%	-15.4%	i	?	i
CC(C)C[C@@H]1N[C@H](C(=O)NC2CCC2)Cc2cn(CC3CC3)c3cccc1c23	3.4%[70.6 µM]	?	i	56.2µM*	-18.6%[88.5 µM]
CCN1C(=O)CCc2cc(NC(=O)c3ccc(OC)cc3C)ccc21	-1.9%	?	25.1µM*	70.8µM*	5.0%
O=C(Cc1c[nH]c2ncc(-c3cccc(CO)c3)cc12)NCc1cccnc1	-9.4%[70.6 µM]	?	i	-21.8%[172 µM]	3.0%[88.5 µM]
Cc1nc(CN2C[C@H](C(=O)Nc3ccc(F)cc3)C[C@@H]2c2ccc(F)cc2)cs1	-0.6%[70.6 µM]	100µM*	i	100µM*	-5.5%[88.5 µM]
CC(C)OC(=O)N1CCC(COc2cnc3c(ccn3CC(N)=O)c2)CC1	4.3%[70.6 µM]	?	?	?	3.9%[88.5 µM]
COc1cccc(C(=O)N(C)Cc2ccc(F)cc2)c1	0.0%[70.6 µM]	-18.9%[138 µM]	i	-27.6%[172 µM]	-7.7%[88.5 µM]
Cc1ncsc1C(=O)N1CC(CNC(=O)Cc2ccccc2)C2(C1)CN(c1ccccc1)C2 (stereo not given)	3.5%	?	i	1.8%	-1.4%
CNC(=O)c1cc(C2CC2)nc2c1c(C1CCCN1C(=O)c1ccccc1OC)nn2C (stereo not given)	/	-24.8%	/	-2.3%	/
O=C(CC1CCCC1)N1CCC2(CC1)CC(N(Cc1ccc(F)cc1)C1CC1)CCO2 (stereo not given)	-22.4%	?	i	44.7µM*	4.9%
O=C1c2cnc(-c3cc(F)cc(F)c3)nc2OCCN1Cc1ccc(F)cc1F	-19.2%[70.6 µM]	-22.2%[138 µM]	i	?	i
COc1cc(F)ccc1-c1cc(C(=O)NCc2c(C)cc(C)[nH]c2=O)c2c(c1)N(C(C)C)CCO2	0.4%	39.8µM*	i	44.7µM*	?
OCc1cccc(-c2ccc3ncc(Nc4cccc(C(F)(F)F)c4)n3n2)c1	-20.0%[70.6 µM]	50.1µM*	i	?	?
Cc1ccc(OCc2nc(C3CCCCN3C(=O)CCCc3nc(-c4ccc(C)cc4)no3)no2)cc1 (stereo not given)	/	?	/	?	-6.4%
O=C(NCCc1ccccc1)C1c2ccccc2C(=O)N(Cc2ccccc2)C12CCCC2 (stereo not given)	-11.6%	31.6µM*	i	39.8µM*	i
COc1ccc(-c2noc([C@@H](C)NC(=O)C3CCCC3)c2C(=O)O)cc1	-0.5%[70.6 µM]	-3.1%[138 µM]	i	-0.8%[172 µM]	i
